Bioassay records as filed in PubChem BioAssay.
Sampled rows, rich in hits. Any-hit rate of the full collection: about 4.3%.
HSF1 activator = increases HSF-1 driven luciferase reporter signal. activation, % at 9 µM. 300,000 tested, 1.7% active. NIH3T3-HGL HSF-1 luciferase reporter, MG132, 8 h; 100% = twice DMSO control signal;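 active means mean replicate activation of at least 50% with a set share of replicates each reaching 50%; inconclusive means only one of those two conditions met; inactive means mean below 50% and too few replicates reaching it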;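 further: 0% = median of the neutral control wells and 100% = twice that signal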
MITF TRPM1 HTS = increases MITF-driven TRPM1 promoter luciferase signal. SK-MEL-5 TRPM1-promoter luciferase, 24 h; % of positive control, neutral wells = 0. activation, % at 12.5 µM. 300,000 tested, 0.75% active. AID 588334;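 active means mean activation of at least 80% with every replicate also reaching 80%; inconclusive means mean reaches 80% but some replicate falls short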;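 further: 0% = neutral control wells and 100% = parthenolide positive control wells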
Wnt bcat act = activators of Wnt/beta-catenin signaling; AID 743398; 300,000 tested, 1.2% active; Wnt/beta-catenin reporter cell assay, activator, plate reader; activation, % at 9.35 µM; in the data active means activation above about 30%, passing the limit was not always enough; inconclusive means no clear call, values can overlap the other calls;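 further: 0% = neutral control wells and 100% = positive control wells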
SMARCA2 activ = activators of SMARCA2 function | activation, % at 9.1 µM | 370,000 tested, 1% active | MG213 cells, MMTV-luciferase reporter, dexamethasone, overnight; in the data active means activation above about 7.8%;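 further: 0% = vehicle wells and 100% = reference activator wells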
esBAF inh = inhibitors of esBAF chromatin remodeling in mouse ES cells. Bmi1-luciferase knock-in reporter, 24 h; 100% = twice the neutral-well signal. 350,000 tested, 2% active. reporter increase, % at 12.5 µM. AID 602393; in the data active means activation above about 40%; inconclusive means no clear call, values can overlap the other calls;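 further: 0% = median of the plate's neutral control wells and 100% = double that signal; a rise in the Bmi1 reporter signal indicates esBAF inhibition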
HSF1 inhib = HSF1 inhibition. NIH3T3-HGL HSE-luciferase, MG132-induced, luminescence 8 h; stronger effect = lower value. activity change, negative = inhibition, % at 7.5 µM (by protocol). 300,000 tested, 0.77% active. AID 2098;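 active means more than half of replicate wells show activity change below -50%, luminescence cut by over half; inconclusive means some wells, but at most half, below -50%; inactive means no replicate well below -50%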;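 further: luciferase reports HSF-1 transcriptional activity via heat shock element; 0% = median of DMSO wells and -100% = zero luminescence signal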
* marks the source's active call; other numbers are inactive results; ? = inconclusive; · = no result given.

SMILES	HSF1 activator	MITF TRPM1 HTS	Wnt bcat act	SMARCA2 activ	esBAF inh	HSF1 inhib
Cc1ccc2c(CN3CCC(C)CC3)cc(=O)oc2c1C	54*	93*	4	1	?	24
Cc1ccc(S(=O)(=O)Nc2ccc3c(c2)C(=O)N([C@H](C)CO)C[C@@H](C)[C@@H](CN(C)Cc2ccncc2)OCCCC[C@@H](C)O3)cc1	·	·	·	·	1	·
C[C@H]1CCCCO[C@H](CN(C)S(=O)(=O)c2ccccc2)[C@@H](C)CN([C@@H](C)CO)C(=O)c2cc(N(C)C)ccc2O1	·	·	·	·	3	·
NC(=O)c1cc2c(s1)-c1cc(Cl)ccc1SC2	-6	-4	9	-3	5	-4
CCCC(=O)N1C[C@H]2[C@@H](c3ccccc31)[C@H](CO)N2C(=O)CC1CC1	·	·	·	·	-1	·
Clc1ccc2nc(-c3cccc(Br)c3)c(Cc3ccccc3)n2c1	·	·	34*	-1	?	·
O=C(c1cc2ccccc2o1)N1CCN(Cc2nc3ccccc3s2)CC1	·	·	2	2	45*	·
CC1(C)CC(/C=C/c2ccccc2)=Nc2ccccc2N1	23	95*	-5	5	·	7
C=CCNC(=O)CSc1nc2ccccc2c(=O)n1CCc1ccc(OC)c(OC)c1	-6	8	0	3	3	-1
CC(Oc1ccc(Cl)cc1Cl)c1nc(-c2ccccn2)no1 (stereo not given)	76*	131*	·	2	103*	53
CC(=O)Nc1ccc(N/C=C/C(=O)c2ccc(Br)cc2)cc1	26	47	·	·	34	7
Cc1ccc(NC(=O)c2ccc([N+](=O)[O-])cc2)cc1S(=O)(=O)N(C)C	19	17	-1	1	49*	6
CS(=O)(=O)Nc1ccc2c(c1)[C@H]1C[C@H](CC(=O)N3CCOCC3)O[C@@H](CO)[C@H]1O2	·	·	·	·	-10	·
O=C(O)Cn1c(SCCOc2ccc(Cl)cc2)nc2ccccc21	63*	-14	0	-2	-4	27
Cc1ccc(S(=O)(=O)Nc2ccc3c(c2)C(=O)N([C@H](C)CO)C[C@H](C)[C@@H](CN(C)S(=O)(=O)c2ccc(Cl)cc2)OCCCC[C@@H](C)O3)cc1	·	·	·	·	2	·
CCCC#Cc1cnc2c(c1)C(=O)N([C@@H](C)CO)C[C@H](C)[C@@H](CN(C)C(=O)C1CCCCC1)O2	·	·	·	·	-5	·
Cc1nc(SCc2ccccc2)nc2c1CCC2	·	93*	16	3	100*	·
NS(=O)(=O)c1cccc(NC(=O)CNC(=O)CC23CC4CC(CC(C4)C2)C3)c1	-82	-6	-1	0	-7	-77*
O=C1C(Cl)=C(Nc2ccc(O)cc2)C(=O)c2ccccc21	15	-96	-21	-12	·	11
COc1ccc(C(=O)CC(=O)C(=O)Nc2cccc([N+](=O)[O-])c2C)cc1	58*	-8	-3	-4	·	19
CCC(=O)Nc1c(-c2ccc3ccccc3c2)nc2ccccn12	16	15	9	0	11	14
C[C@H]1CN([C@@H](C)CO)C(=O)c2cc(NC(=O)Nc3ccc(F)cc3)ccc2O[C@H]1CN(C)S(=O)(=O)c1cn(C)cn1	·	·	·	·	-9	·
C=CC(=O)Oc1ccc(N2Cc3ccccc3C2=O)cc1	70*	·	·	·	·	63
COCC(=O)N1[C@H](CO)[C@H]2c3ccccc3N(C(=O)Nc3ccccc3Cl)C[C@H]21	·	·	·	·	-4	·
CO[C@H]1CN(C)C(=O)c2cc(NC(=O)c3ccccc3)ccc2OC[C@H](C)N(C(=O)C2CC2)C[C@@H]1C	·	·	·	·	1	·
SMILES	HSF1 activator	MITF TRPM1 HTS	Wnt bcat act	SMARCA2 activ	esBAF inh	HSF1 inhib
CCC(NC(=O)/C(=C\c1ccc2c(c1)OCO2)NC(C)=O)C(=O)O (stereo not given)	59*	-5	0	0	·	27
CCOC(=O)CS(=O)(=O)c1nc(-c2ccc(F)cc2)cc(C(F)(F)F)n1	88*	-100	·	·	-20	59
O[C@@H]1C[C@H](c2ccc(Cl)cc2)N(CC2CCCCC2)C[C@H]1n1cc(C2CC2)nn1	·	·	0	7.9*	-6	·
C[C@H]1CCCCO[C@H](CN(C)S(=O)(=O)c2ccc(Cl)cc2)[C@@H](C)CN([C@@H](C)CO)C(=O)c2cc(NC(=O)C3CCCCC3)ccc2O1	·	·	·	·	-6	·
COCCNC(=O)c1cc2c(s1)-c1ccc(Cl)cc1SC2	43	42	43*	3	32	18
CCCc1nc2ccc(C)cn2c1Cc1cccc(Cl)c1	·	·	2	-1	45*	·
